# Results filed as inconclusive are left out. The source made the active and inactive calls. Unless noted, the call rests on the fitted dose curve; in most records, active means well fitted curve in the direction sought with a large enough effect; inconclusive means small, poorly fitted or top-dose-only effect, or another doubt; inactive means no such curve, though single readings can be large; an effect the other way counts as inactive or inconclusive.
# Columns and labels:
# [1] = biological target: Ubiquitin carboxyl-terminal hydrolase 1 (Homo sapiens) (UniProt O94782); assay: Inhibitors of USP1/UAF1: Pilot qHTS (AID 504865); further: potency means the concentration at half of the fitted maximal effect; nearly all actives have a fitted effect of over 35% in size
# Outline: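 Enzyme-free wells gave the negative control, while test wells held 1nM USP1/UAF1 preincubated with compound for 15 min at room temperature. Ub-Rho at 150nM final started the reaction, and fluorescence at 480/540 nm was recorded kinetically.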
# [2] = biological target: Luciferin 4-monooxygenase (Photinus pyralis) (UniProt P08659); assay: Biochemical firefly luciferase enzyme assay for NPC (AID 624030);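 further: purified P. pyralis luciferase at 10 nM with luciferin and ATP substrate; nearly all actives have a fitted effect of over 70% in size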
# Outline: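 Purified P. pyralis luciferase at 10 nM in 50 mM Tris Acetate (final), luminescence read within 5 minutes of enzyme addition to compounds. Activity normalised to PTC124 versus DMSO; concentration-response curves classed by r2, magnitude and activity.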
# [3] = S16 Schwann cell viability assay (CellTiter-Glo assay) (AID 624031); further: potency means the concentration at half of the fitted maximal effect; nearly all actives have a fitted effect of over 70% in size
# Outline: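 Untransfected S16 rat Schwann cells; compound 24 h, 37 °C/5% CO2; CellTiter-Glo ATP luminescence. % activity vs no-cell wells and DMSO controls (0%); concentration-effect curves classed by r2, response magnitude, activity.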
# [4] = S16 Schwann cell PMP22 intronic element firefly luciferase assay (AID 624032); further: potency means the concentration at half of the fitted maximal effect; nearly all actives have a fitted effect of over 30% in size
# Outline: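 Rat S16 Schwann cells stably carrying firefly luciferase driven by a PMP22 intronic element, in 10% FBS, treated 24 h at 37 C. ONE-Glo luminescence normalized to PTC124 control and DMSO (0%); curves classed by r2, magnitude and activity.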
# [5] = S16 Schwann cell PMP22 intronic element beta-lactamase assay (AID 624044; calls by dose curve; further: potency means the concentration at half of the fitted maximal effect; nearly all actives have a fitted effect of over 15% in size)
# Outline: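 Beta-lactamase reporter under a PMP22 intronic regulatory element in stable S16 rat Schwann cells; 24 h compound exposure. 460 nm blue signal normalized between DMSO (0%) and potassium clavulanate, with 535 nm FRET tracking viability; curves classed by r2 and response.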
# [6] = qHTS Assay for Identifying Gametocytocidal Compounds (AID 743244); further: potency means the concentration at half of the fitted maximal effect; settings: P. falciparum 3D7 stage III-V gametocytes, alamarBlue, 72 h; max response: hits give low values
# Outline: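 P. falciparum 3D7 stage III–V gametocytes (20,000 cells/well) were exposed to compounds for 72 h at 37 °C, 5% CO2. AlamarBlue was then added for 24 h; decreased resorufin fluorescence (Ex 525/Em 598 nm) indicated loss of viability.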
# 3D7 = assay: qHTS profiling for inhibitors of Plasmodium falciparum proliferation (AID 504749); further: potency means the concentration at half of the fitted maximal effect; nearly all actives have a fitted effect of over 60% in size; settings: P. falciparum in erythrocytes, SYBR Green DNA, 72 h; series mostly up to 28.7 µM
# Outline: (§1)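 Each compound contacts P. falciparum-infected red blood cells for 72 h at 37 C; lysis buffer (Tris, EDTA, saponin, Triton X, SYBR Green I) is added and fluorescence measured next morning; values normalized to controls.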
# 7G8 = assay: as above; settings: P. falciparum in erythrocytes, SYBR Green DNA, 72 h; series mostly up to 28.7 µM
# Outline: as §1
# AA1029 = assay: as above; settings: P. falciparum in erythrocytes, SYBR Green DNA, 72 h; series mostly up to 28.7 µM
# Outline: as §1
# AS120 = assay: as above; settings: P. falciparum in erythrocytes, SYBR Green DNA, 72 h; series mostly up to 28.7 µM
# Outline: as §1
# ATS189 = assay: as above; settings: P. falciparum in erythrocytes, SYBR Green DNA, 72 h; series mostly up to 28.7 µM
# Outline: as §1
# ATS95 = assay: as above; settings: P. falciparum in erythrocytes, SYBR Green DNA, 72 h; series mostly up to 28.7 µM
# Outline: as §1
# C2A = assay: as above; settings: P. falciparum in erythrocytes, SYBR Green DNA, 72 h; series mostly up to 28.7 µM
# Outline: as §1
# CP185 = assay: as above; settings: P. falciparum in erythrocytes, SYBR Green DNA, 72 h; series mostly up to 28.7 µM
# Outline: as §1
# CP191 = assay: as above; settings: P. falciparum in erythrocytes, SYBR Green DNA, 72 h; series mostly up to 28.7 µM
# Outline: as §1
# CP192 = assay: as above; settings: P. falciparum in erythrocytes, SYBR Green DNA, 72 h; series mostly up to 28.7 µM
# Outline: as §1
# CP194 = assay: as above; settings: P. falciparum in erythrocytes, SYBR Green DNA, 72 h; series mostly up to 28.7 µM
# Outline: as §1
# CP201 = assay: as above; settings: P. falciparum in erythrocytes, SYBR Green DNA, 72 h; series mostly up to 28.7 µM
# Outline: as §1
# CP203 = assay: as above; settings: P. falciparum in erythrocytes, SYBR Green DNA, 72 h; series mostly up to 28.7 µM
# Outline: as §1
# CP211 = assay: as above; settings: P. falciparum in erythrocytes, SYBR Green DNA, 72 h; series mostly up to 28.7 µM
# Outline: as §1
# CP215 = assay: as above; settings: P. falciparum in erythrocytes, SYBR Green DNA, 72 h; series mostly up to 28.7 µM
# Outline: as §1
# CP217 = assay: as above; settings: P. falciparum in erythrocytes, SYBR Green DNA, 72 h; series mostly up to 28.7 µM
# Outline: as §1
# CP237 = assay: as above; settings: P. falciparum in erythrocytes, SYBR Green DNA, 72 h; series mostly up to 28.7 µM
# Outline: as §1
# CP238 = assay: as above; settings: P. falciparum in erythrocytes, SYBR Green DNA, 72 h; series mostly up to 28.7 µM
# Outline: as §1
# CP247 = assay: as above; settings: P. falciparum in erythrocytes, SYBR Green DNA, 72 h; series mostly up to 28.7 µM
# Outline: as §1
# CP250 = assay: as above; settings: P. falciparum in erythrocytes, SYBR Green DNA, 72 h; series mostly up to 28.7 µM
# Outline: as §1
# CP252 = assay: as above; settings: P. falciparum in erythrocytes, SYBR Green DNA, 72 h; series mostly up to 28.7 µM
# Outline: as §1
# CP256 = assay: as above; settings: P. falciparum in erythrocytes, SYBR Green DNA, 72 h; series mostly up to 28.7 µM
# Outline: as §1
# CP260 = assay: as above; settings: P. falciparum in erythrocytes, SYBR Green DNA, 72 h; series mostly up to 28.7 µM
# Outline: as §1
# CP262 = assay: as above; settings: P. falciparum in erythrocytes, SYBR Green DNA, 72 h; series mostly up to 28.7 µM
# Outline: as §1
# CP265 = assay: as above; settings: P. falciparum in erythrocytes, SYBR Green DNA, 72 h; series mostly up to 28.7 µM
# Outline: as §1
# CP266 = assay: as above; settings: P. falciparum in erythrocytes, SYBR Green DNA, 72 h; series mostly up to 28.7 µM
# Outline: as §1
# CP268 = assay: as above; settings: P. falciparum in erythrocytes, SYBR Green DNA, 72 h; series mostly up to 28.7 µM
# Outline: as §1
# Ubiquitin carboxyl-terminal hydrolase 1 (Homo sapiens), sequence (O94782 whole entry, looked up): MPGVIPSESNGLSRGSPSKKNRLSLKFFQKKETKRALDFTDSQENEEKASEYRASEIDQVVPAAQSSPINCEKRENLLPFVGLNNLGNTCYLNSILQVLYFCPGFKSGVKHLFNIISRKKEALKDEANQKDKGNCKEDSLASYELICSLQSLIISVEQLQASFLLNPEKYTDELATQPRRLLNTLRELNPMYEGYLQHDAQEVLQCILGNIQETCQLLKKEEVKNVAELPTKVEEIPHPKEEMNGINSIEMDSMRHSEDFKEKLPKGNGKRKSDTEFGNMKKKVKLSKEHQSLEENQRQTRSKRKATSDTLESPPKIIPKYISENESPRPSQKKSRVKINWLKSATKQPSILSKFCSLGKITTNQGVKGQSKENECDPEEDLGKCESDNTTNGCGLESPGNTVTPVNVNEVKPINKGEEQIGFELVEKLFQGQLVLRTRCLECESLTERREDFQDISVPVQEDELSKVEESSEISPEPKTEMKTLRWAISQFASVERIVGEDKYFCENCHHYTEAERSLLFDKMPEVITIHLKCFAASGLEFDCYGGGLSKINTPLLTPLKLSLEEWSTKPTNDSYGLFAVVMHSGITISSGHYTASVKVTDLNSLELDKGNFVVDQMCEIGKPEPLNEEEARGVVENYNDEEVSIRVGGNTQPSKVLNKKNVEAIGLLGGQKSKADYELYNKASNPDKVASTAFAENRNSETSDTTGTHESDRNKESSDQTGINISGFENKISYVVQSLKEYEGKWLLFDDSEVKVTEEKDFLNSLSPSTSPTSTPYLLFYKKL
# Luciferin 4-monooxygenase (Photinus pyralis), sequence (P08659 whole entry, looked up): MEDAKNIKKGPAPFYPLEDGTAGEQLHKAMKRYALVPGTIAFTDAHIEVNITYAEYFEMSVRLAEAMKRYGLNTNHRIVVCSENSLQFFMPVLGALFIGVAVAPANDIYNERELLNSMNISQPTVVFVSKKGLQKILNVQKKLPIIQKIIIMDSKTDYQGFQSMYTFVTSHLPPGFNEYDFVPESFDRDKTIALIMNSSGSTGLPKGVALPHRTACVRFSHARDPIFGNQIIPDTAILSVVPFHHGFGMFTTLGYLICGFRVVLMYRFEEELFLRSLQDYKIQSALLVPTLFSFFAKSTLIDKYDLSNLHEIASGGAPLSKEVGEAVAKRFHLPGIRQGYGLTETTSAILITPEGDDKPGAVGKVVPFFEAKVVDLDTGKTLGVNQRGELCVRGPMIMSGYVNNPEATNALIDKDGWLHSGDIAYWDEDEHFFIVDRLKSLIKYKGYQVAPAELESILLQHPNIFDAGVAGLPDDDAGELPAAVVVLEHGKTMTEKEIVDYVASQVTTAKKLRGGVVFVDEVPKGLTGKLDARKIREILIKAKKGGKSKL
compound,measurement,setting,value
CCCCCCCCCC[N+](C)(C)CCCCCCCCCC,Potency,[1],31.6 µM (active)
same,Potency,[2],inactive
same,Potency,[3],18.1 µM (active)
same,Potency,[4],16.1 µM (active)
same,Potency,[5],25.1 µM (active)
same,Potency,[6],7.94 µM (active)
same,Potency,3D7,2 µM (active)
same,Potency,7G8,2 µM (active)
same,Potency,AA1029,7.08 µM (active)
same,Potency,AS120,6.31 µM (active)
same,Potency,ATS189,7.08 µM (active)
same,Potency,ATS95,6.31 µM (active)
same,Potency,C2A,4.47 µM (active)
same,Potency,CP185,4.47 µM (active)
same,Potency,CP191,3.98 µM (active)
same,Potency,CP192,4.78 µM (active)
same,Potency,CP194,6.75 µM (active)
same,Potency,CP201,9.53 µM (active)
same,Potency,CP203,6.75 µM (active)
same,Potency,CP211,9.53 µM (active)
same,Potency,CP215,8.49 µM (active)
same,Potency,CP217,4.47 µM (active)
same,Potency,CP237,7.08 µM (active)
same,Potency,CP238,5.62 µM (active)
same,Potency,CP247,4.47 µM (active)
same,Potency,CP250,4.47 µM (active)
same,Potency,CP252,7.08 µM (active)
same,Potency,CP256,4.47 µM (active)
same,Potency,CP260,3.98 µM (active)
same,Potency,CP262,5.36 µM (active)
same,Potency,CP265,5.01 µM (active)
same,Potency,CP266,6.75 µM (active)
same,Potency,CP268,6.01 µM (active)

# Source: PubChem BioAssay (NCATS)
